This note sets out measurements from PubChem BioAssay AID588856 (National Center for Advancing Translational Sciences (NCATS), 2011).

Hit rate of the full screen: of about 410,000 compounds, about 3,100 (0.76%) were called active. Where a call stands in place of a potency, no number is given. This is one part of a sample in which actives are shown more often than they occur. Calls come from the whole dose curve; as a rule, active = well fitted cell-killing curve with a large enough effect; inactive = no such curve, though single readings can be large or run the other way.
Potency is the fitted concentration of half-maximal effect.

This assay in a line: qHTS for Inhibitors of TGF-b: Cytotox Counterscreen. The conditions noted are these: HepG2 CAGA-GFP viability, ATP luminescence, 18 h; series mostly up to 46.1 µM. The essentials:
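HepG2 CAGA-GFP cells (1000/well, DMEM with 1% FBS) received compound, then TGF-beta at 500 pg/mL final, and were incubated 18 hours at 37 degrees C. Viability was read by CellTiter-Glo luminescence. Media-only wells were set as complete cell-killing and DMSO as no toxicity.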
On the technique in general: qHTS replaces the single test concentration by a dilution series.
Turning to `COc1ccc(Cn2c(C(=O)O)c(CNCCc3cccs3)c3ccc(OC)cc32)cc1`, the Potency entry is “inactive”.

Consider `O=C(CSc1nnc(CN2CCCC2)n1-c1ccc(F)cc1)c1ccc2c(c1)OCO2`, for which the Potency result was “inactive”.

For the compound `Cc1ccccc1Cn1c2ccccc2c2cnn(CC(=O)NCc3ccco3)c(=O)c21`, the Potency result is “inactive”.

For the compound `Cc1ccc(N(Cc2ccccc2O)C(=O)c2ccccc2F)cc1`, the Potency entry is “inactive”.

With `CCCCN1C(N)=NC[C@@H]1CC1CCCCC1`, the Potency result is “inactive”.

In the case of `CCc1nnc(NS(=O)(=O)c2ccc(N=Cc3c(C)[nH]n(-c4ccc(C)cc4)c3=O)cc2)s1`, the Potency is 8.91 µM (active).

In the case of `COc1cccc(CNc2nc(NCc3ccccc3OC)nc3ccsc23)c1`, the Potency is 11.2 µM (active).

With `C=C1C=C(C(F)F)n2ncc(C(=O)NCCc3ccccc3OC)c2N1`, the Potency result is “inactive”.

On to `NC1=CC(=O)C(=O)c2cccnc21`, for which the Potency was 6.31 µM (active).

Consider `O=c1c2cc(Br)ccc2nc(-c2cccc(Cl)c2)n1O`, for which the Potency is 15.8 µM (active).

Regarding `CN(C)c1ccc(/C=c2\[nH]c(=O)/c(=C/c3ccc(N(C)C)cc3)[nH]c2=O)cc1`, the Potency entry is “inactive”.

Regarding `Cc1ccc(C)c(CNC(=O)c2cc3ccccn3n2)c1`, the Potency entry was “inactive”.

With `Cc1cccc(CC(=O)N2CC(=O)Nc3ccc(F)cc3C2c2ccccc2)c1` (stereo not drawn), the Potency result was “inactive”.

`CCOC(=O)c1cnc2nc(SCc3ccccc3Cl)[nH]n2c1=O`: the Potency is 2.82 µM (active).

In the case of `CCc1ccc(-c2nn(-c3ccccc3)cc2CSC(=N)N)cc1`, the Potency was 17.8 µM (active).

For `COc1c(Cl)cc(Cl)cc1C(=O)Nc1cccc2cccnc12`, the Potency result was “inactive”.

Take `CCOc1ccccc1NC(=O)c1ccc2c(c1)CCN2S(=O)(=O)c1ccc(C)cc1`: the Potency entry is “inactive”.

For `Cc1ccc(CN2CCC(CNC(=O)c3cnn(-c4ccccc4Cl)c3C3CCN(C(=O)OC(C)(C)C)CC3)CC2)cc1`, the Potency was 17.8 µM (active).

Take `Cc1cccc(NC(=O)Nc2ccc3c(c2)OCO3)n1`: the Potency was 22.4 µM (active).

For the compound `Cc1csc[n+]1CCC1CCCCC1`, the Potency result was “inactive”.

Regarding `CNC(=O)[C@]1(C(F)(F)F)C[C@H](CCc2ccccc2)CCCO1`, the Potency result was “inactive”.

As for `C=C1CCN(C(CC(C)C)C(=O)NCc2cc(OC)c(OC)c(OC)c2)S(=O)(=O)c2ccccc21` (stereo not drawn), the Potency entry is “inactive”.

`Cc1ccc(C)c(OCC(=O)Nc2sc3c(c2C#N)CCCC3)c1C`: the Potency entry is “inactive”.

Consider `NC(Cc1ccccc1)c1csc(Nc2cc(Oc3ccccc3)ncn2)n1` (stereo not drawn), for which the Potency was 31.6 µM (active).

As to `Cc1cccc(NC(=O)Cn2c(=O)n(CCC(C)C)c(=O)c3cccnc32)c1`, the Potency result was “inactive”.

Regarding `CCN(CC)c1ccc(NC(=O)CN2CCN(CC(=O)Nc3ccc(Cl)cc3)CC2)cc1`, the Potency entry is “inactive”.

Regarding `CCOc1ccccc1NC(=O)CN1CCCN(Cc2cccc(Cl)c2)S1(=O)=O`, the Potency result is “inactive”.

Consider `COc1ccccc1CN1CCC(CNC(=O)c2cnn(-c3ccccc3Cl)c2C2CCN(C(=O)OC(C)(C)C)CC2)CC1`, for which the Potency result is “inactive”.

As for `COC(=O)c1ccc(OCC(O)CN(CCO)CC(O)Cn2ccc3ccccc32)cc1` (stereo not drawn), the Potency result was “inactive”.

`Cc1ccc2c(=O)c(C(=O)c3ccc(Cl)cc3)cn(CC(=O)NC3CCCCC3)c2n1`: the Potency entry was “inactive”.

Turning to `Cc1cccc(N2CCN(C(=O)c3ccc4c(c3)CCN4S(=O)(=O)c3ccccc3)CC2)c1C`, the Potency result is “inactive”.

For `Oc1cccc2cc(-c3ccncc3)cnc12`, the Potency was 2.82 µM (active).

Consider `CC(=O)c1c(C)n(S(=O)(=O)c2ccc(Cl)cc2)c2ccc(NS(=O)(=O)c3ccc(Cl)cc3)cc12`, for which the Potency entry is “inactive”.

As for `CCS(=O)(=O)c1nc(S(=O)(=O)c2ccc(C)cc2)c(NCc2ccc(Cl)cc2)s1`, the Potency result is “inactive”.

As for `COc1ccccc1C(=O)N/C(=C/c1ccco1)C(=O)Nc1ccc(C(=O)O)cc1`, the Potency result is “inactive”.

For the compound `OC(CBr)CN1CCCCC1` (stereo not drawn), the Potency result was “inactive”.

`CCCC(=O)Nc1cc2nn(-c3ccccc3)nc2cc1C`: the Potency result is “inactive”.

For the compound `Cc1nc2c(OCc3cccc(Cl)c3)cccn2c1N(C)CC1CC1`, the Potency entry was “inactive”.

`C=CCNC(=S)N1CCN(CCN=Cc2c(C)[nH]n(-c3ccc([N+](=O)[O-])cc3)c2=O)CC1`: the Potency result was “inactive”.

Take `Cc1c(NC(=O)Nc2ccc(F)c(Cl)c2)c(=O)n(-c2ccccc2)n1C`: the Potency entry is “inactive”.

Consider `CC(=O)/C(=N\Nc1ccc(Cl)cc1Cl)Sc1cccc2cccnc12`, for which the Potency is 3.98 µM (active).

As to `Cc1ccc(-c2cn3c(n2)sc2cc(C(=O)NCc4cccs4)ccc23)c(C)c1`, the Potency result was “inactive”.

As for `Oc1c(C(c2ccc(F)cc2)N2CCN(Cc3ccccc3)CC2)sc2nc(-c3ccco3)nn12` (stereo not drawn), the Potency result was “inactive”.

Take `COc1ccc(-c2nc(S(=O)(=O)c3ccccc3)c(N3CCCCC3)o2)cc1`: the Potency entry is “inactive”.

For `CN1CCN(c2oc(-c3ccc(COc4ccc(Cl)cc4)o3)nc2C#N)CC1`, the Potency entry is “inactive”.

As for `O=c1[nH]c2cc(Br)ccc2n2cccc12`, the Potency entry is “inactive”.

On to `COc1ccc(C(=O)NC(Cc2ccc(OC(=O)c3ccc(OC)cc3)cc2)C(=O)O)cc1` (stereo not drawn), for which the Potency entry is “inactive”.

Take `CCOc1ccc(OCC)c(NC(=O)c2cc(C)nc3c2c(C)nn3-c2cccc(Cl)c2C)c1`: the Potency result is “inactive”.

`Cc1cccc(-n2ncc(C(=O)N3CCN(c4ccc(Cl)cc4)CC3)c2C2CCN(C(=O)OC(C)(C)C)CC2)c1`: the Potency entry was “inactive”.

On to `CCc1nnc(NS(=O)(=O)c2ccc(NC(=S)NC(=O)/C=C/c3cccs3)cc2)s1`, for which the Potency result is “inactive”.

For `CCc1ccc(-c2nn(-c3ccccc3C)cc2C(=O)N2CCN(C3CCS(=O)(=O)C3)CC2)cc1` (stereo not drawn), the Potency result was “inactive”.

`C/C(=N\NC(=O)CC(C)C)c1c(C(F)(F)F)[nH]n(-c2nc3ccccc3s2)c1=O`: the Potency was 10 µM (active).

`COC(=O)c1cc(S(=O)(=O)N2CCN(c3cc(Cl)ccc3C)CC2)c[nH]1`: the Potency entry is “inactive”.

For the compound `O=C(c1ccc(CN2CCOCC2)cc1)N1CCN(c2ccccc2F)CC1`, the Potency was 3.16 µM (active).

Regarding `Cc1ccc(SCC(CC(C)C)N2CCN(CCc3ccccc3)CCC2=O)cc1` (stereo not drawn), the Potency result was “inactive”.

Turning to `COc1ccc(CNC(=O)c2cc3c(=O)[nH]c4ccc(C)cc4c3s2)c(OC)c1`, the Potency result was “inactive”.

Take `CCCS(=O)(=O)Nc1cccc(-c2cn3ccsc3n2)c1`: the Potency entry was “inactive”.

With `Cc1ccc(Cn2cnc3c(cnn3C(C)(C)C)c2=O)c(F)c1`, the Potency entry is “inactive”.

As to `CCOc1ccc(C(=O)Nc2ccc3nc4c(c(Nc5ccccc5OC)c3c2)CCCC4)cc1`, the Potency result was “inactive”.

Take `Cc1cccnc1C(NC(=O)C1CCN(Cc2ccc(Cl)c(Cl)c2)CC1)c1ccc(Cl)cc1` (stereo not drawn): the Potency entry is “inactive”.

For the compound `CC1CCC2(CC1)N=C(c1ccccc1)C(=O)N2CC(=O)Nc1ccc(F)c(Cl)c1` (stereo not drawn), the Potency result was “inactive”.

Turning to `CCCn1nc(C(=O)NNC(=O)CCOc2ccccc2OCC)c2ccccc2c1=O`, the Potency entry was “inactive”.

`Fc1ccc(CSc2nc(NCc3ccccc3)c3ccccc3n2)cc1`: the Potency result was “inactive”.

On to `Cc1cccc(-c2nnc(SC(C)C(=O)Nc3ccccc3)n2C)c1` (stereo not drawn), for which the Potency entry was “inactive”.

Consider `Cc1ccc(N2C(=O)C3N=NN(CC(=O)N4N=C(c5cccc6ccccc56)CC4c4ccccc4)C3C2=O)cc1` (stereo not drawn), for which the Potency entry is “inactive”.

Take `CN(C)c1ccc(/C=C2\C=Cc3ccccc32)cc1Br`: the Potency result was “inactive”.

`O=C(NCCN1CCN(Cc2ccccc2)CC1)c1cc2c(=O)[nH]c3ccccc3c2s1`: the Potency entry was “inactive”.

On to `COc1ccc(C(=O)Nc2cccc(C(=O)OCc3cc(=O)n4c5c(sc4n3)CCCC5)c2)cc1`, for which the Potency result is “inactive”.

In the case of `O=C(NCC1CC1)C1(C(F)(F)F)C/C(=C\CCO)CCCO1` (stereo not drawn), the Potency entry was “inactive”.

As to `O=C(Nc1ccc(Cl)cc1)c1cnn2c1NC(=C1CC1)C=C2C(F)F`, the Potency result is “inactive”.

As for `COc1cc2nc(C#Cc3nc4cc(OC)c(OC)cc4[nH]3)[nH]c2cc1OC`, the Potency entry was “inactive”.

With `COc1cc(/C=C/c2ccc(/C=C/c3cc(OC)c(OC)c(OC)c3)cc2)cc(OC)c1OC`, the Potency result is “inactive”.

As for `Cc1cccc(NC(=O)c2nc(S(=O)(=O)Cc3ccccc3)ncc2Cl)c1`, the Potency is 11.2 µM (active).

Turning to `O=C(NC1CCCCC1)C1CCC(CNS(=O)(=O)c2ccccc2)CC1` (stereo not drawn), the Potency result was “inactive”.

As for `Nc1nc(N)c(N=O)c(N)n1`, the Potency entry is “inactive”.

In the case of `O=C(c1ccc2ccccc2n1)N1CCN(c2ccccc2Cl)CC1`, the Potency entry was “inactive”.

With `CCc1ccc(OCCCn2c(CCCNC(=O)C3CCCCC3)nc3ccccc32)cc1`, the Potency entry is “inactive”.

In the case of `COC(=O)c1c(NC(=O)c2ccc(S(=O)(=O)N3CCOCC3)cc2)sc2c1CCN(C(C)C)C2`, the Potency entry was “inactive”.

For the compound `OC(c1ccc(F)cc1)c1ncc(-c2cccc(C(F)(F)F)c2)[nH]1` (stereo not drawn), the Potency entry is “inactive”.

For `SCc1nc2ccc(Cl)cc2[nH]1`, the Potency result is “inactive”.

Regarding `O=C(Nc1cc(C(F)(F)F)ccc1Cl)c1ccc2c(c1)CCN2S(=O)(=O)c1ccccc1`, the Potency entry is “inactive”.

In the case of `Cc1cc2nc(-c3ccc(NC(=O)c4cc5ccccc5o4)cc3)oc2cc1C`, the Potency entry is “inactive”.

Turning to `CCOC(=O)c1c(NC(=O)c2cc(-c3ccc(Cl)cc3)on2)sc2c1CCCC2`, the Potency result was “inactive”.

Turning to `CC1=C/C(=N\OS(=O)(=O)c2ccccc2)C=CC1=O`, the Potency is 12.6 µM (active).

As to `COc1ccc(N2C(=O)CS(=O)(=O)C23C(=O)N(Cc2ccc(C)cc2)c2ccccc23)cc1Cl` (stereo not drawn), the Potency result is “inactive”.

Turning to `CCCCN1C(=O)c2[nH]nc(-c3ccccc3O)c2C1c1cccc(OCc2ccccc2)c1` (stereo not drawn), the Potency is 14.1 µM (active).

In the case of `CCOc1ccc(NC(=O)CN(Cc2ccccc2)S(=O)(=O)c2ccc(Cl)cc2)cc1`, the Potency result was “inactive”.

For `Fc1ccc(Nc2nc(SCc3ccccc3Cl)nc3ccccc23)cc1`, the Potency was 17.8 µM (active).

Consider `CN(C)C(CNC(=O)Cc1ccc([N+](=O)[O-])cc1)c1ccccc1` (stereo not drawn), for which the Potency result was “inactive”.

For `CCOc1ccc(NC(=O)c2cc(S(=O)(=O)N3CCCC3)c[nH]2)cc1`, the Potency result is “inactive”.

As for `Cc1nn(C)c2c1c(C(F)(F)F)cc(=O)n2C(C)C(=O)NCc1ccc(Cl)cc1` (stereo not drawn), the Potency result is “inactive”.

For `CC(=O)OC1=C(C(C)=O)N(Cc2ccccc2)S(=O)(=O)c2ccccc21`, the Potency result is “inactive”.

Take `CCOc1ccc(-c2nonc2NC(=O)c2oc3ccc(C)cc3c2C)cc1OCC`: the Potency result is “inactive”.

`CC(=O)c1ccc(NC(=O)C2CCN(S(=O)(=O)c3c(C)noc3/C=C/c3ccc(C)cc3)CC2)cc1`: the Potency result was “inactive”.

As for `O=C(CSc1ccccc1)Nc1cc(Cl)ccc1Oc1ccccc1`, the Potency entry is “inactive”.

Take `CC1(C)C=Cc2c(ccc(C(=O)/C=C/c3ccccc3)c2O)O1`: the Potency result was “inactive”.

`COc1ccc(CNC(=O)C(Cc2ccccc2)n2cccc2)cc1` (stereo not drawn): the Potency entry is “inactive”.

For `CCOCCCNC(=O)c1cn(CC)c2ccc(S(=O)(=O)N3CCc4ccccc4C3)cc2c1=O`, the Potency entry is “inactive”.
